Assay [1] is described as follows: qHTS for identification of novel therapeutic agents for treatment of microphthalmiaassociated transcription factor (MiT) renal cell carcinoma (RCC) (AID 1963991; calls by dose curve; also: potency is read from the fitted curve at half-maximal effect). Conditions: CellTiter-Glo, 48 h; for Potency: active = Z-AUC below -0.8 in all three lines; for z-score: stronger effect = lower value. Summed up:
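Three TFE3-fusion RCC cell lines (UOK109, UOK124, UOK145), 500 cells/well, were exposed to the 1912-compound MIPE 4.0 library for 48 hours at 37 C. Viability was read by CellTiter-Glo luminescence, normalised to DMSO (100%) and empty wells (0%), with 11-concentration curve fits.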
(In qHTS, concentration-response curves come from the screen itself.)

Assay [2] in a line: qHTS profiling for inhibitors of Plasmodium falciparum proliferation (AID 504749).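 Also: 0% = DMSO vehicle and full inhibition = artemisinin control; nearly all actives have a fitted effect of over 60% in size.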 Conditions: P. falciparum in erythrocytes, SYBR Green DNA, 72 h. Summed up: (§1)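 Three-day growth assay of blood-stage parasites in erythrocytes (0.3% parasitemia, 2.5% hematocrit) at 37 C, 5% CO2, quantified by SYBR Green DNA staining after overnight detergent lysis.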
Assay [3] has as its system 3D7. The description is as above. Conditions: P. falciparum in erythrocytes, SYBR Green DNA, 72 h; series mostly up to 28.7 µM. Summed up: as §1
Assay [4] concerns 7G8. The assay is described as above. Conditions: P. falciparum in erythrocytes, SYBR Green DNA, 72 h; series mostly up to 28.7 µM. The procedure, abridged:
as §1

In assay [5] the test system is AA1029. The assay is described as above. Conditions: P. falciparum in erythrocytes, SYBR Green DNA, 72 h; series mostly up to 28.7 µM. The procedure, abridged:
as §1

Assay [6] concerns AS120. The description is as above. Conditions: P. falciparum in erythrocytes, SYBR Green DNA, 72 h; series mostly up to 28.7 µM. The procedure, abridged:
as §1

Assay [7] deals with ATS189. The assay is described as above. Conditions: P. falciparum in erythrocytes, SYBR Green DNA, 72 h; series mostly up to 28.7 µM. Summed up: as §1
Assay [8] concerns ATS95. The description is as above. Conditions: P. falciparum in erythrocytes, SYBR Green DNA, 72 h; series mostly up to 28.7 µM. Summed up: as §1
Assay [9] has as its system C2A. The assay is described as above. Conditions: P. falciparum in erythrocytes, SYBR Green DNA, 72 h; series mostly up to 28.7 µM. Summed up:
as §1

Assay [10] has as its system CP185. The assay is described as above. Conditions: P. falciparum in erythrocytes, SYBR Green DNA, 72 h; series mostly up to 28.7 µM. Summed up: as §1
The subject of assay [11] is CP191. Described as above. The conditions noted are these: P. falciparum in erythrocytes, SYBR Green DNA, 72 h; series mostly up to 28.7 µM. The procedure, abridged:
as §1

Assay [12] deals with CP192. The assay is described as above. Conditions: P. falciparum in erythrocytes, SYBR Green DNA, 72 h; series mostly up to 28.7 µM. Summed up: as §1
Assay [13] relates to CP194. Described as above. The conditions noted are these: P. falciparum in erythrocytes, SYBR Green DNA, 72 h; series mostly up to 28.7 µM. Summed up: as §1
The subject of assay [14] is CP201. The assay is described as above. The conditions noted are these: P. falciparum in erythrocytes, SYBR Green DNA, 72 h; series mostly up to 28.7 µM. The procedure, abridged: as §1
For assay [15], the system named is CP203. The assay is described as above. The conditions noted are these: P. falciparum in erythrocytes, SYBR Green DNA, 72 h; series mostly up to 28.7 µM. The procedure, abridged: as §1
Assay [16] concerns CP211. The description is as above. The conditions noted are these: P. falciparum in erythrocytes, SYBR Green DNA, 72 h; series mostly up to 28.7 µM. The procedure, abridged: as §1
The test system of assay [17] is CP215. The description is as above. Conditions: P. falciparum in erythrocytes, SYBR Green DNA, 72 h; series mostly up to 28.7 µM. The procedure, abridged:
as §1

Assay [18] relates to CP217. The description is as above. Conditions: P. falciparum in erythrocytes, SYBR Green DNA, 72 h; series mostly up to 28.7 µM. The procedure, abridged: as §1
In assay [19] the test system is CP237. The description is as above. The conditions noted are these: P. falciparum in erythrocytes, SYBR Green DNA, 72 h; series mostly up to 28.7 µM. Summed up: as §1
Assay [20] relates to CP238. The description is as above. Conditions: P. falciparum in erythrocytes, SYBR Green DNA, 72 h; series mostly up to 28.7 µM. The procedure, abridged: as §1
[21] abbreviates: TFE3-RCC UOK109 viability, measured here: UOK109 Z-AUC.
The mark [22] stands for this setting: TFE3-RCC viability, measured here: UOK124 Z-AUC.
[23] abbreviates: TFE3-RCC viability, measured here: UOK145 Z-AUC.
[24] abbreviates: at 28.7 µM (top of the series), parasite line A.
Where [25] appears, read: at 28.7 µM (top of the series), parasite line B.

In PubChem BioAssay (NCATS) one finds Potency, z-score and activity, negative = inhibition data, which are given here for 15 compounds.

Records with an inconclusive call do not appear. Calls of active or inactive are those of the source. Unless noted, calls follow the shape of the dose curve; as a rule, active = well fitted inhibition curve with a large enough effect; inconclusive = small, poorly fitted or top-dose-only effect; inactive = flat fitted curve, though single readings scatter.

As to `CCCCc1ccc2nc(NC(=O)OC)[nH]c2c1`, in assay [1] (TFE3-RCC UOK109 viability), the Potency is 16.6 nM (active). Besides, the figures for the z-score in assay [1] (setting [21]), in assay [1] (setting [22]) and in assay [1] (setting [23]) were -1.8, -3.11 and -1.73, respectively. Further, the activity, negative = inhibition in assay [2] (at 12.8 µM (top of the series), parasite line A) is 2.35% (inactive); in assay [2] (at 12.8 µM (top of the series), parasite line B) it was 6.2% (inactive). Also, the Potency result in assay [3], in assay [4], in [5], in [6], in [7] and in [8] was “inactive” in each case. Moreover, the Potency entry in assay [9], in assay [10], in [11], in assay [12], in assay [13] and in assay [14] was “inactive” each time. For the same compound, the Potency entry in assay [15], in assay [16], in [17], in assay [18], in [19] and in assay [20] was “inactive” throughout.
For `CC(=O)O[C@H]1C(=O)[C@@]2(C)C([C@H](OC(=O)c3ccccc3)[C@]3(O)C[C@H](OC(=O)[C@H](O)[C@@H](NC(=O)c4ccccc4)c4ccccc4)C(C)=C1C3(C)C)[C@]1(OC(C)=O)CO[C@@H]1C[C@@H]2O` (some centres undefined), in [1] (TFE3-RCC UOK109 viability), the Potency was 41.8 nM (active). In addition, the z-score is -1.4 in [1] (setting [21]), -1.86 in assay [1] (setting [22]) and -1.46 in assay [1] (setting [23]).
With `COc1c2occc2cc2ccc(=O)oc12`, the z-score in assay [1] (setting [21]) was -0.0945; in assay [1] (setting [22]), 0.483; in assay [1] (setting [23]), 0.177.
For `Cc1ccc(C(=O)c2cc(O)c(O)c([N+](=O)[O-])c2)cc1`, in that order: 0.222, 0.88 and 0.533.
For `CC(=O)Nc1ccc(O)cc1`, in that order: 1.26, 0.904 and 0.696.
For `CC1=C(C(=O)O)N2C(=O)[C@@H](NC(=O)[C@H](N)C3=CCC=CC3)[C@H]2SC1`, the results for the z-score in assay [1] (setting [21]), in assay [1] (setting [22]) and in [1] (setting [23]) were 1.56, 0.465 and 0.657, respectively.
For `COc1c(O)cc2c(c1O)[C@@H]1O[C@H](CO)[C@@H](O)[C@H](O)[C@H]1OC2=O`, in that order: 0.427, 0.313 and -0.262.
For `CCOC(=O)C(C)Oc1cccc2c(=O)n(CC(=O)Nc3ccc4c(c3)OCCO4)ccc12` (centres undefined), in that order: 0.811, 0.396 and 0.65.
Turning to `O=c1c(O)c(-c2cc(O)c(O)c(O)c2)oc2cc(O)cc(O)c12`, the z-score in [1] (setting [21]) is 0.252; in assay [1] (setting [22]), 0.375; in [1] (setting [23]) it was -0.367.
Take `CCCOc1ccc2nc(NC(=O)OC)[nH]c2c1`: the Potency in [1] (TFE3-RCC UOK109 viability) was 7.43 nM (active). The z-score in assay [1] (setting [21]) was -2.25; in assay [1] (setting [22]), -3.82; in assay [1] (setting [23]), -2.16. Moreover, the activity, negative = inhibition in [2] (setting [24]) was -0.812% (inactive); in [2] (setting [25]), 13.5% (inactive). Besides, the Potency entry in assay [3], in [4], in assay [5], in assay [6], in assay [7] and in assay [8] was “inactive” throughout. The Potency result in assay [9], in [10], in [11], in assay [12], in assay [13] and in assay [14] was “inactive” in each case. In addition, the Potency result in [15], in assay [16], in assay [17], in assay [18], in [19] and in assay [20] was “inactive” each time.
With `O=C1c2c(O)cc(O)cc2OC(c2ccc(O)c(O)c2)C1O` (centres undefined), the z-score is -0.477 in [1] (setting [21]), 0.528 in assay [1] (setting [22]) and 0.535 in assay [1] (setting [23]).
Regarding `CC(C)C[C@H](NC(=O)[C@H](Cc1ccccc1)NC(=O)c1cnccn1)B(O)O`, the Potency in assay [1] (TFE3-RCC UOK109 viability) was 118 nM (active). Also, the z-score in assay [1] (setting [21]) is -1.97; in [1] (setting [22]), -3.15; in [1] (setting [23]) it was -4.08.
Consider `COc1cc2c(cc1OC)C1CC(=O)C(CC(C)C)CN1CC2` (centres undefined), for which the z-score stood at 0.853 in assay [1] (setting [21]), 0.433 in assay [1] (setting [22]) and 0.758 in assay [1] (setting [23]). The activity, negative = inhibition in assay [2] (setting [24]) is 3.41% (inactive); in assay [2] (setting [25]), 0.311% (inactive). In addition, the Potency result in assay [3], in assay [4], in assay [5], in assay [6], in assay [7] and in assay [8] was “inactive” throughout. The Potency result in assay [9], in [10], in assay [11], in assay [12], in [13] and in assay [14] was “inactive” throughout. The Potency entry in [15], in [16], in assay [17], in assay [18], in [19] and in [20] was “inactive” throughout.
`CC(=O)NC[C@H]1CN(c2ccc(N3CCOCC3)c(F)c2)C(=O)O1`: the z-score in assay [1] (setting [21]) is -0.988; in assay [1] (setting [22]) it was 0.658; in assay [1] (setting [23]) it was 1.47.
Taken in the same sequence, the figures for `c1cnc2cc3c(cc2n1)C1CNCC3C1` were -0.0233, 0.674 and 0.454.
